This is an account of results in PubChem BioAssay (NCATS).

Records with an inconclusive call do not appear. Active and inactive are the calls of the source. The call rests on the fitted dose curve; in most records, active means well fitted curve in the direction sought with a large enough effect; inconclusive means small, poorly fitted or top-dose-only effect, or another doubt; inactive means no such curve, though single readings can be large; an effect the other way counts as inactive or inconclusive.

The nature of test [1]: qHTS of pediatric cancer cell lines to identify multiple opportunities for drug repurposing: Primary screen for OHS-50 cells (AID 1347103). Further: nearly all actives have a fitted effect of over 40% in size. Further: potency means the concentration at half of the fitted maximal effect. An outline of the steps: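 Cells (500-1,000/well) rested 5 h, then received compounds for 48 h; metabolically active cells were measured by CellTiter-Glo luminescence. Final concentrations spanned up to 46 µM (MIPE, 11-point) or 0.59 nM-46 µM (NPC, 8-point) in primary screens, 11-point in follow-ups.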
(In general: In qHTS, concentration-response curves come from the screen itself.)

The nature of test [2]: qHTS of pediatric cancer cell lines to identify multiple opportunities for drug repurposing: Primary screen for RD cells (AID 1347104). Further: nearly all actives have a fitted effect of over 55% in size. Further: potency means the concentration at half of the fitted maximal effect. An outline of the steps: (§1)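 Phenotypic viability qHTS, 48 h compound exposure, CellTiter-Glo luminescence read-out; multi-concentration dosing so that potency and efficacy derive directly from the primary screen's curves.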
Test [3] in a line: qHTS of pediatric cancer cell lines to identify multiple opportunities for drug repurposing: Primary screen for MG 63 (6-TG R) cells (AID 1347105). Further: nearly all actives have a fitted effect of over 50% in size. Further: potency means the concentration at half of the fitted maximal effect. Put shortly: as §1
Test [4] is described as follows: qHTS of pediatric cancer cell lines to identify multiple opportunities for drug repurposing: Primary screen for control Hh wild type fibroblast cells (AID 1347106).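 Further: series mostly up to about 46 µM; a drop in luminescence marks cytotoxicity and a rise apparent proliferation; nearly all actives have a fitted effect of over 55% in size.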 Put shortly:
(§2)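 Cells (500-1,000/well) in growth media were settled 5 h at 37 degrees C, then given compounds for 48 h. Viability was read as CellTiter-Glo luminescence. Primary runs used MIPE at 11 points (0.78 nM-46 µM) and NPC at 8 points (0.59 nM-46 µM); follow-ups used 11 points.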

The nature of test [5]: qHTS of pediatric cancer cell lines to identify multiple opportunities for drug repurposing: Primary screen for Rh30 cells (AID 1347107). Further: series mostly up to about 46 µM; nearly all actives have a fitted effect of over 75% in size. Put shortly:
as §2

Test [6] can be described thus: qHTS of pediatric cancer cell lines to identify multiple opportunities for drug repurposing: Primary screen for Rh41 cells (AID 1347108).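 Further: series mostly up to about 46 µM; luminescence drop marks cytotoxic hits; nearly all actives have a fitted effect of over 70% in size.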 An outline of the steps: as §1
Test [7] can be described thus: qHTS of pediatric cancer cell lines to identify multiple opportunities for drug repurposing: Confirmatory screen for NB1643 cells (AID 1347109). Further: potency means the concentration at half of the fitted maximal effect; nearly all actives have a fitted effect of over 45% in size. Put shortly:
as §2

A short description of test [8]: qHTS of pediatric cancer cell lines to identify multiple opportunities for drug repurposing: Confirmatory screen for SK-N-MC cells (AID 1347111).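 Further: potency means the concentration at half of the fitted maximal effect; cells exposed to compound for 48 h before the readout; nearly all actives have a fitted effect of over 70% in size.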 The following applies: SK-N-MC cell viability. From the text:
Drug repurposing or repositioning has been offered as a strategy for drug development in oncology programs. This approach has special potential for childhood cancers and other rare or orphan diseases, where the expected return on new drug development has been a disincentive to pharmaceuticals.
In this project we exploit the poly-pharmacology of drugs to discover new indications via phenotypic screening of a panel of 19 well-characterized cell lines derived from solid tumors seen in children and adolescents. The goal is to identify approved drugs with previously unrecognized anticancer properties that has the potential to reveal new mechanisms and biological processes involved in carcinogenesis or drug resistance. We employed a titration-based paradigm (quantitative high-throughput screening or qHTS), where all compounds were tested at multiple concentrations for their effect on cell viability. Concentration-response curves (CRCs) were derived directly from the primary screen, and both potency and efficacy values were used to identify compounds with robust bioactivity profiles. We screened the NIH Chemical Genomics Center (NCGC) Pharmaceutical Collection (NPC) and Mechanism Interrogation Plate (MIPE) small molecule collections of approved and investigational compounds against these cell lines; and measured metabolically active cells after 48 hours of compound treatment as a proxy for cell viability.
Assay Submitter: Nathalia J. Martinez, National Center for Advancing Translational Sciences, National Institutes of Health, Rockville, MD, USA; email: natalia.martinez@nih.gov
[1] Shen, M et al. Quantitative high-throughput phenotypic screening of pediatric cancer cell lines identifies multiple opportunities for drug repurposing. Oncotarget 2017 Dec 19;9(4):4758-4772. PMID 29435139.
The cells were obtained from University of North Carolina (UNC), Pediatric Preclinical Testing Program (PPT), and Coriell Institute (CI).
qHTS cell viability assay:
Cells were assayed in growth media at a density of 500-1,000 cells/well. Five microliters of cells were dispensed into 1,536-well, white, solid-bottom, TC-treated plates (Greiner Bio One) using a multidrop dispenser and incubated at 37 degrees C, 5% CO2, under a humidified atmosphere for 5 hours. Twenty-three nanoliters of compounds and controls (neutral control DMSO or positive control bortezomib at final concentration of 2.3 µM) were subsequently transferred by Kalypsys pintool. For primary screens, the MIPE collection was tested at 11-point dilutions (final concentrations range from 0.78 nM to 46 µM) and the NPC collection at 8-point dilutions (final concentrations range from 0.59nM to 46 µM). Compounds tested in follow-up screens were assayed at 11-point dilutions. Cells were incubated for 48 hours, followed by addition of 3 uL of CellTiter-Glo (Promega). After a 15 min incubation at room temperature, samples were analyzed for luminescence intensity using a ViewLux High-throughput CCD imager equipped with clear filters.

A short description of test [9]: qHTS of pediatric cancer cell lines to identify multiple opportunities for drug repurposing: Confirmatory screen for LAN-5 cells (AID 1347113). Further: potency means the concentration at half of the fitted maximal effect; nearly all actives have a fitted effect of over 65% in size. Put shortly:
as §2

With `CC(C)(C)c1nnc(NS(=O)(=O)c2ccc(N)cc2)s1`, the Potency entry in [1], in test [2], in [3], in [4], in test [5] and in [6] was “inactive” each time.
In the case of `CNC(=O)c1c(I)c(NC(=O)CCCCC(=O)Nc2c(I)c(C(=O)O)c(I)c(C(=O)NC)c2I)c(I)c(C(=O)O)c1I`, the Potency result in [1], in [2], in [3], in test [4], in [5] and in test [6] was “inactive” throughout.
On to `COc1cc2c3cc1Oc1cc(ccc1O)C[C@@H]1c4c(cc(OC)c(O)c4Oc4ccc(cc4)C[C@@H]3N(C)CC2)CC[N+]1(C)C`, for which the Potency entry in test [1], in test [2], in [3], in [4], in [5] and in [6] was “inactive” throughout.
As for `CN1CC(=O)N/C1=N/C(=O)Nc1cccc(Cl)c1`, the Potency result in test [1], in test [2], in test [3], in test [4], in test [5] and in test [6] was “inactive” each time.
As for `O=C(O)c1cc(O)c(O)c(O)c1`, the Potency entry in test [1], in test [2], in test [3], in test [4], in test [5] and in [6] was “inactive” in each case.
Turning to `CC1(C)S[C@@H]2[C@H](NC(=O)[C@H](N)c3ccccc3)C(=O)N2[C@H]1C(=O)O`, the Potency entry in test [1], in test [2], in test [3], in test [4], in test [5] and in [6] was “inactive” each time.
As to `CCCCCCCCCCCCCCCC(=O)OC(C)C`, the Potency entry in test [1], in test [2], in test [3], in [4], in test [5] and in [6] was “inactive” each time.
With `Nc1ccc(O)c(C(=O)O)c1`, the Potency entry in test [1], in [2], in test [3], in test [4], in [5] and in test [6] was “inactive” each time.
`O=C(CCN1CCN(CCO)CC1)N1c2ccccc2Sc2ccc(C(F)(F)F)cc21`: the Potency entry in [1], in test [2], in [3], in test [4], in [5] and in test [6] was “inactive” throughout.
Turning to `O=C(/C=C/c1ccccc1)NCCO`, the Potency entry in test [1], in [2], in [3], in [4], in [5] and in test [6] was “inactive” throughout.
Regarding `CCCCCCCCCCCCCCCCCC(=O)O`, the Potency result in test [1], in test [2], in test [3], in test [4], in [5] and in test [6] was “inactive” in each case.
Take `C/C(=N\O)c1ccc(OCC(=O)N2CCCCC2)cc1`: the Potency entry in test [1], in test [2], in test [3], in test [4], in [5] and in test [6] was “inactive” in each case.
For `Cc1ccc(C(=O)c2ccc(CC(=O)O)n2C)cc1`, the Potency entry in test [1], in [2], in test [3], in [4], in test [5] and in test [6] was “inactive” each time.
For the compound `CC(C(=O)O)c1ccc2c(c1)[nH]c1ccc(Cl)cc12` (stereo unspecified), the Potency result in test [1], in test [2], in test [3], in test [4], in [5] and in test [6] was “inactive” in each case.
With `Oc1c(Br)cc(Br)c2cccnc12`, the Potency in test [1] is 15.5 µM (active); in test [2] it was 23.7 µM (active); in [3], 21.1 µM (active); in test [7], 26.1 µM (active); in [8], 1.17 µM (active); in test [9] it was 18.5 µM (active). The Potency entry in test [4] was “inactive”.
Consider `CN(C)CCn1nnnc1SCC1=C(C(=O)O)N2C(=O)[C@@H](NC(=O)Cc3csc(N)n3)[C@H]2SC1`, for which the Potency result in test [1], in [2], in [3], in test [4], in test [5] and in test [6] was “inactive” in each case.
In the case of `O=C(O)c1ccccc1Nc1cccc(C(F)(F)F)c1`, the Potency result in [1], in test [2], in [3], in test [4], in test [5] and in test [6] was “inactive” throughout.
As for `CCCCCCCCCCCCOCCO`, the Potency entry in [1], in test [2], in test [3], in [4], in test [5] and in [6] was “inactive” each time.
On to `c1ccc2sc(SN3CCOCC3)nc2c1`, for which the Potency entry in [1], in test [2], in [3], in [4], in [5] and in test [6] was “inactive” in each case.
Regarding `Nc1ccc(O)c([N+](=O)[O-])c1`, the Potency entry in test [1], in test [2], in test [3], in [4], in test [5] and in test [6] was “inactive” each time.
